Results reported in the supplement of paper PMC10849652.
Targets with a hit are over-represented here; the source holds about 8,800 in all. About 0.5% of all pairs of compound and target were hits.

Columns and labels:
Experiment in all cases: log2 fold change, soluble protein after heating vs DMSO (PISA); higher = thermal stabilisation; K562 lysate, 10 uM; active = over 0.2 and 3.5 SD of the protein, either way, in both replicates (recomputed)
alvocidib = compound: CN1CC[C@H](c2c(O)cc(O)c3c(=O)cc(-c4ccccc4Cl)oc23)[C@H](O)C1 [alvocidib]
Method in brief: (§1)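 K562 pellets were dounce-homogenised in PBS pH 7.4 containing 1 mM MgCl2, and the crude extract, at 1 mg/mL protein, was exposed to 10 μM compound for 30 min. Aliquots were heated for 3 min across 48°C-58°C, pooled, brought to 0.5% NP-40 at 4°C and spun at 21,000xg for 90 min, with the supernatant taken as soluble protein. TMTpro 16plex LC-MS/MS with equalised channel sums quantified that protein. Values are log-two fold changes in thermal stability relative to solvent controls, taken from duplicates.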

Tubastatin A = compound: CN1CCc2c(c3ccccc3n2Cc2ccc(C(=O)NO)cc2)C1 [Tubastatin A]
Method in brief: as §1

[1] = compound: CNC(=O)C1=CC=CC=C1NC2=NC(=NC=C2Cl)NC3=C(C=C(C=C3)N4CCOCC4)OC
Method in brief: as §1

defactinib = compound: CNC(=O)c1ccc(Nc2ncc(C(F)(F)F)c(NCc3nccnc3N(C)S(C)(=O)=O)n2)cc1 [defactinib]
Method in brief: as §1

[2] = compound: CNc1nc(-c2ccc3c(N)n[nH]c3c2)cc(N2C[C@@H](C(=O)NC3CCCCC3)CC[C@H]2C)n1
Method in brief: as §1

encorafenib = compound: COC(=O)N[C@@H](C)CNc1nccc(-c2cn(C(C)C)nc2-c2cc(Cl)cc(NS(C)(=O)=O)c2F)n1 [encorafenib]
Method in brief: as §1

[3] = compound: COC(=O)[C@H](CCSC)NC(=O)C1=C(C=C(C=C1)NC[C@H](CS)N)C2=CC=CC=C2
Method in brief: as §1

alisertib = compound: COc1cc(Nc2ncc3c(n2)-c2ccc(Cl)cc2C(c2c(F)cccc2OC)=NC3)ccc1C(=O)O [alisertib]
Method in brief: as §1

[4] = compound: COc1cc2nc(-c3cc(F)ccc3O)nc(N[C@@H]3CNC[C@H]3C(C)(C)O)c2cc1OC
Method in brief: as §1

gefitinib = compound: COc1cc2ncnc(Nc3ccc(F)c(Cl)c3)c2cc1OCCCN1CCOCC1 [gefitinib]
Method in brief: as §1

Measured: log2 fold change

AGPAT1 (UniProt Q99943)
Chain of UniProt Q99943 (Q99943 whole entry, looked up): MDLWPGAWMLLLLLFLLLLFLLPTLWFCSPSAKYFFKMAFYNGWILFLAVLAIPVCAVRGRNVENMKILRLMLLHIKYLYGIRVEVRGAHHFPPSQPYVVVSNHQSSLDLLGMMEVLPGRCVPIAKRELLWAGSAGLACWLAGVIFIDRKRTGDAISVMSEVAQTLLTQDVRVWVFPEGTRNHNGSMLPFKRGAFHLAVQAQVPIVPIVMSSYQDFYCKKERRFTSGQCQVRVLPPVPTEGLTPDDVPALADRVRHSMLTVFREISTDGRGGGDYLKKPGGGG
inactive: alvocidib -0.002 | Tubastatin A -0.015 | [1] 0.052 | defactinib -0.007 | [2] -0.033 | encorafenib 0.075 | [3] -0.016 | alisertib -0.015 | [4] -0.232 | gefitinib 0.028

ACIN1 (UniProt E7EQT4)
inactive: alvocidib -0.093 | Tubastatin A 0.095 | [1] 0.003 | defactinib -0.038 | [2] 0.06 | encorafenib 0.022 | [3] -0.033 | alisertib -0.039 | [4] -0.011 | gefitinib 0.051

ABHD17A isoform 2 (UniProt Q96GS6)
inactive: alvocidib -0.025 | Tubastatin A 0.023 | [1] -0.025 | defactinib -0.009 | [2] 0.01 | encorafenib -0.009 | [3] -0.222 | alisertib -0.12 | [4] 0.04 | gefitinib 0.044

AMPD3 isoform 4 (UniProt Q01432)
Chain of UniProt Q01432 (Q01432 whole entry, looked up): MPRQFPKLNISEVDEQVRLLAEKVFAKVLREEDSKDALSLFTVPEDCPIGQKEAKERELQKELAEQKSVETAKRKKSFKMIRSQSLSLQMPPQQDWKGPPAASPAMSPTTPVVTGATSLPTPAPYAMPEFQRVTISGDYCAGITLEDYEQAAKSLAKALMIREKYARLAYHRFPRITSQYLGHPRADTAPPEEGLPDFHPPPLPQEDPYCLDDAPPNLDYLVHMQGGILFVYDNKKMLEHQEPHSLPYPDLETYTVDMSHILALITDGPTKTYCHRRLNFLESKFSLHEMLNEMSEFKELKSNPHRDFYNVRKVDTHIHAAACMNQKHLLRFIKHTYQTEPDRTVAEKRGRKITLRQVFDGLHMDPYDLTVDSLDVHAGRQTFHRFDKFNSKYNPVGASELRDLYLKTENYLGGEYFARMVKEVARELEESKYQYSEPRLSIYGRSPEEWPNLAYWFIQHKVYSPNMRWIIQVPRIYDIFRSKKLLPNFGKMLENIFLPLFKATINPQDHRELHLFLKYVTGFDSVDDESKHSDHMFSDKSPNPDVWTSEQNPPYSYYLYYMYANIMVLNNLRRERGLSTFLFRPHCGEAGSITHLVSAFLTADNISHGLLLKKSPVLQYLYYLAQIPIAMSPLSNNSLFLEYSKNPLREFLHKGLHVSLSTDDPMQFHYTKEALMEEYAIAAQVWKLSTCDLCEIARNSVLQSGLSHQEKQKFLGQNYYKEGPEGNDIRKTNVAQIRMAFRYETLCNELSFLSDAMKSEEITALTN
inactive: alvocidib 0.012 | Tubastatin A 0.027 | [1] 0.015 | defactinib 0.011 | [2] -0.034 | encorafenib -0.013 | [3] 0.103 | alisertib 0.008 | [4] -0.068 | gefitinib 0.012

ALDH2 (UniProt P05091)
Chain of UniProt P05091 (P05091 whole entry, looked up): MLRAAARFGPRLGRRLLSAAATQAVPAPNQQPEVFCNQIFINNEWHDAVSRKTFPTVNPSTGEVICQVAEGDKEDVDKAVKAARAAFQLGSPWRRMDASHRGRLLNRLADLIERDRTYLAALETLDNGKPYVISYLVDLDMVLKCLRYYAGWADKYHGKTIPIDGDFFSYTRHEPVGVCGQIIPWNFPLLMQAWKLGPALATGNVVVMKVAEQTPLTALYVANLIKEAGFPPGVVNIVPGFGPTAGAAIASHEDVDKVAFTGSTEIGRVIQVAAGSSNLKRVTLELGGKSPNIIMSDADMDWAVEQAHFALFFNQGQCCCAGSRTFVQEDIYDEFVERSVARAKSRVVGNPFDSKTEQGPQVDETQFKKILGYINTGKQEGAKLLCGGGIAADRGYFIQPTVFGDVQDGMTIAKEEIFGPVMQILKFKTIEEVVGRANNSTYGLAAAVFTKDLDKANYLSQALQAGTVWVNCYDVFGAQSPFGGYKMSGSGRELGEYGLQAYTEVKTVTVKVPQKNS
active: [1] 0.437
inactive: alvocidib 0.059 | Tubastatin A -0.006 | defactinib -0.03 | [2] -0.051 | encorafenib 0.006 | [3] -0.03 | alisertib 0.037 | [4] -0.016 | gefitinib 0.014

ACBD6 (UniProt Q9BR61)
Chain of UniProt Q9BR61 (Q9BR61 whole entry, looked up): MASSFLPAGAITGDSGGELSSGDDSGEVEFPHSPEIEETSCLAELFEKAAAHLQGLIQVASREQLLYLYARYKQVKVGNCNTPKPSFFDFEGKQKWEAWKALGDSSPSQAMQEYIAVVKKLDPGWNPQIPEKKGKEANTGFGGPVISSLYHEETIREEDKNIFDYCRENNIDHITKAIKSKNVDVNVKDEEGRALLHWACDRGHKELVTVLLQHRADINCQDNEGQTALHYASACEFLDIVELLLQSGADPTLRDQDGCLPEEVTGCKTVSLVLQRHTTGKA
inactive: alvocidib -0.009 | Tubastatin A -0.15 | [1] 0.056 | defactinib -0.005 | [2] 0.016 | encorafenib -0.003 | [3] 0.051 | alisertib -0.006 | [4] 0.016 | gefitinib -0.022

AGTPBP1 (UniProt Q9UPW5)
inactive: alvocidib 0.034 | Tubastatin A 0.046 | [1] 0.024 | defactinib -0.058 | [2] -0.001 | encorafenib -0.014 | [3] -0.031 | alisertib 0.097 | [4] -0.039 | gefitinib -0.004

ACTBL2 (UniProt Q562R1)
Chain of UniProt Q562R1 (Q562R1 whole entry, looked up): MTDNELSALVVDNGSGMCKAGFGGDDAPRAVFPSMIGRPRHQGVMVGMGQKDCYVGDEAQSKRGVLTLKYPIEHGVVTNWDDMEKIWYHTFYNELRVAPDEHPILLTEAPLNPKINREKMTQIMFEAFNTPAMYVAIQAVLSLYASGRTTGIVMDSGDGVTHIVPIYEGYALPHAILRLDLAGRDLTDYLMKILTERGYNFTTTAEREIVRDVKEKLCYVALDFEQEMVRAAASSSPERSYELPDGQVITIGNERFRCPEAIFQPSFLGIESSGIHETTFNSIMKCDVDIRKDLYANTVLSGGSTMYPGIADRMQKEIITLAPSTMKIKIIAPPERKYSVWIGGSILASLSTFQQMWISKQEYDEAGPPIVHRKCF
inactive: alvocidib -0.083 | Tubastatin A -0.111 | [1] -0.01 | defactinib 0.093 | [2] -0.008 | encorafenib -0.226 | [3] 0.005 | alisertib -0.273 | [4] 0.009 | gefitinib -0.223

AMMECR1 (UniProt Q9Y4X0)
Chain of UniProt Q9Y4X0 (Q9Y4X0 whole entry, looked up): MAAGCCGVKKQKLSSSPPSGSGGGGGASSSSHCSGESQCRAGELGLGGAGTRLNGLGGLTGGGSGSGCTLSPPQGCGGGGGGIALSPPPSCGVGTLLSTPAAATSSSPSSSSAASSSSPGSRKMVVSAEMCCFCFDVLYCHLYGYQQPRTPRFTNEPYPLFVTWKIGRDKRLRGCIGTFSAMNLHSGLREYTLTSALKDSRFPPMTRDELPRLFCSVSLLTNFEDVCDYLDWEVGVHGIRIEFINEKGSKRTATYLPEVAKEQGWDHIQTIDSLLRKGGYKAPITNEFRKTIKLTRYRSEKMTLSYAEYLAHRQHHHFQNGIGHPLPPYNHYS
inactive: alvocidib -0.014 | Tubastatin A 0.022 | [1] 0.02 | defactinib 0.02 | [2] 0.003 | encorafenib 0.02 | [3] -0.01 | alisertib -0.031 | [4] 0.011 | gefitinib -0.019

ACSL4 (UniProt O60488)
inactive: alvocidib 0.023 | Tubastatin A -0.06 | [1] 0.047 | defactinib 0.054 | [2] -0.034 | encorafenib 0.003 | [3] 0.073 | alisertib -0.017 | [4] 0.019 | gefitinib 0.014

AKR1C2 (UniProt P52895)
inactive: alvocidib -0.06 | Tubastatin A 0.061 | [1] -0.021 | defactinib -0.05 | [2] -0.151 | encorafenib -0.012 | [3] 0.018 | alisertib 0.002 | [4] 0.004 | gefitinib -0.082

AKAP8 (UniProt O43823)
inactive: alvocidib -0.031 | Tubastatin A -0.038 | [1] -0.059 | defactinib -0.001 | [2] -0.073 | encorafenib 0.072 | [3] -0.098 | alisertib 0.02 | [4] 0.058 | gefitinib -0.042

AK4 (UniProt P27144)
inactive: alvocidib 0.025 | Tubastatin A 0.036 | [1] -0.008 | defactinib 0.003 | [2] 0.009 | encorafenib 0.006 | [3] -0.07 | alisertib 0.026 | [4] -0.034 | gefitinib -0.043

ABHD11 (UniProt Q8NFV4)
inactive: alvocidib 0 | Tubastatin A 0.032 | [1] -0.066 | defactinib 0.034 | [2] 0.087 | encorafenib -0.028 | [3] 0.173 | alisertib -0.027 | [4] 0.022 | gefitinib 0.004

ADAR isoform 4 (UniProt P55265)
inactive: alvocidib -0.004 | Tubastatin A -0.167 | [1] 0.012 | defactinib 0.054 | [2] -0.001 | encorafenib 0.052 | [3] -0.041 | alisertib 0.045 | [4] 0.013 | gefitinib 0.02

ACACA isoform 4 (UniProt Q13085)
inactive: alvocidib 0.016 | Tubastatin A -0.115 | [1] -0.011 | defactinib -0.008 | [2] -0.02 | encorafenib 0.032 | [3] -0.16 | alisertib 0.014 | [4] 0 | gefitinib -0.004

ADRM1 (UniProt Q16186)
inactive: alvocidib 0.009 | Tubastatin A -0.064 | [1] -0.027 | defactinib 0.003 | [2] 0.011 | encorafenib -0.033 | [3] 0.118 | alisertib 0.032 | [4] -0.001 | gefitinib -0.009

ALDH18A1 (UniProt P54886)
inactive: alvocidib -0.005 | Tubastatin A -0.049 | [1] 0.005 | defactinib 0.006 | [2] -0.01 | encorafenib -0.009 | [3] 0.062 | alisertib 0.01 | [4] 0.017 | gefitinib 0.001

ABHD16A (UniProt O95870)
inactive: alvocidib 0.036 | Tubastatin A 0.066 | [1] -0.077 | defactinib 0.009 | [2] 0.054 | encorafenib -0.074 | alisertib -0.029 | [4] -0.004 | gefitinib -0.021
active: [3] 0.245

ABCD3 (UniProt P28288)
Chain of UniProt P28288 (P28288 whole entry, looked up): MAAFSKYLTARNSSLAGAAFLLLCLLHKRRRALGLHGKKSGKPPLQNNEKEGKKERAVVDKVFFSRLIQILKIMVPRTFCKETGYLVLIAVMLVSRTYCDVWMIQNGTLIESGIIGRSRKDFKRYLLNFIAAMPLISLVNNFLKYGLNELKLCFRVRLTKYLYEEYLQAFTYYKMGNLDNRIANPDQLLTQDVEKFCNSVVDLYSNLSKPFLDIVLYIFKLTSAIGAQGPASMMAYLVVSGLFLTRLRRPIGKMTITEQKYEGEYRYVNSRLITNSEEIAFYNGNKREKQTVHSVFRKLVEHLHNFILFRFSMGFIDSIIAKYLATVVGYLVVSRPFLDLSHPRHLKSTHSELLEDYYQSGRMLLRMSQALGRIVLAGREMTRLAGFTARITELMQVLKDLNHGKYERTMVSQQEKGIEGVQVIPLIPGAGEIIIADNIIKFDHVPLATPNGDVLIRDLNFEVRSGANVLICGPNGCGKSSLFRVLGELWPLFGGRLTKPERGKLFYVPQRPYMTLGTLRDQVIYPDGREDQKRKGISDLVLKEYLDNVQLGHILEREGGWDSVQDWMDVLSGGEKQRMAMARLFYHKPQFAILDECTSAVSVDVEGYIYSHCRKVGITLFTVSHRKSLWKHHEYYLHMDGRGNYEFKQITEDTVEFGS
inactive: alvocidib -0.064 | Tubastatin A 0.1 | [1] -0.114 | defactinib -0.019 | [2] -0.048 | encorafenib 0.028 | alisertib 0.044 | [4] -0.013 | gefitinib 0.145
active: [3] 0.444

ACTG1 (UniProt I3L4N8)
inactive: alvocidib 0.089 | Tubastatin A 0.119 | [1] 0.046 | defactinib -0.142 | [2] -0.005 | encorafenib 0.209 | [3] 0 | alisertib -0.198 | [4] -0.003 | gefitinib -0.115

ALKBH4 (UniProt Q9NXW9)
Chain of UniProt Q9NXW9 (Q9NXW9 whole entry, looked up): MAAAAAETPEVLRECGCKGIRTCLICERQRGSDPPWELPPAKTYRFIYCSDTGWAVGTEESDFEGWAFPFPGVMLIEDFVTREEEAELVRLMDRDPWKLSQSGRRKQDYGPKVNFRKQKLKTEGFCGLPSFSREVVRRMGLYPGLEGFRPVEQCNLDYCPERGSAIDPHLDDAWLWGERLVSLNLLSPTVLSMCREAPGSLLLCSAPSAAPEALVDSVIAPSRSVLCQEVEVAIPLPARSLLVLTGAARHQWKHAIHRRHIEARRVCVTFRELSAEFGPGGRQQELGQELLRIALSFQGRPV
inactive: alvocidib 0.029 | Tubastatin A -0.093 | [1] -0.003 | defactinib 0.166 | [2] 0.026 | encorafenib 0.053 | [3] -0.02 | alisertib 0.019 | [4] -0.03 | gefitinib 0.044

ANAPC7 (UniProt Q9UJX3)
inactive: alvocidib 0.011 | Tubastatin A -0.1 | [1] 0.036 | defactinib 0.014 | [2] -0.03 | encorafenib 0.026 | [3] 0.002 | alisertib -0.001 | [4] 0.005 | gefitinib 0.017

AKT1 (UniProt P31749)
inactive: alvocidib -0.002 | Tubastatin A -0.018 | [1] 0.036 | defactinib 0.038 | [2] -0.05 | encorafenib 0.084 | [3] 0.093 | alisertib 0.019 | [4] 0.003 | gefitinib -0.05

AHCYL1 (UniProt O43865)
inactive: alvocidib 0.025 | Tubastatin A -0.096 | [1] 0.051 | defactinib 0.06 | [2] 0.037 | encorafenib 0.01 | [3] 0.009 | alisertib -0.041 | [4] -0.003 | gefitinib -0.012

ACACB (UniProt O00763)
inactive: alvocidib -0.04 | Tubastatin A -0.153 | [1] 0.007 | defactinib 0.019 | [2] -0.043 | encorafenib 0.127 | [3] -0.156 | alisertib 0.016 | [4] 0.006 | gefitinib 0.006

ARAP1 (UniProt Q96P48)
Chain of UniProt Q96P48 (Q96P48 whole entry, looked up): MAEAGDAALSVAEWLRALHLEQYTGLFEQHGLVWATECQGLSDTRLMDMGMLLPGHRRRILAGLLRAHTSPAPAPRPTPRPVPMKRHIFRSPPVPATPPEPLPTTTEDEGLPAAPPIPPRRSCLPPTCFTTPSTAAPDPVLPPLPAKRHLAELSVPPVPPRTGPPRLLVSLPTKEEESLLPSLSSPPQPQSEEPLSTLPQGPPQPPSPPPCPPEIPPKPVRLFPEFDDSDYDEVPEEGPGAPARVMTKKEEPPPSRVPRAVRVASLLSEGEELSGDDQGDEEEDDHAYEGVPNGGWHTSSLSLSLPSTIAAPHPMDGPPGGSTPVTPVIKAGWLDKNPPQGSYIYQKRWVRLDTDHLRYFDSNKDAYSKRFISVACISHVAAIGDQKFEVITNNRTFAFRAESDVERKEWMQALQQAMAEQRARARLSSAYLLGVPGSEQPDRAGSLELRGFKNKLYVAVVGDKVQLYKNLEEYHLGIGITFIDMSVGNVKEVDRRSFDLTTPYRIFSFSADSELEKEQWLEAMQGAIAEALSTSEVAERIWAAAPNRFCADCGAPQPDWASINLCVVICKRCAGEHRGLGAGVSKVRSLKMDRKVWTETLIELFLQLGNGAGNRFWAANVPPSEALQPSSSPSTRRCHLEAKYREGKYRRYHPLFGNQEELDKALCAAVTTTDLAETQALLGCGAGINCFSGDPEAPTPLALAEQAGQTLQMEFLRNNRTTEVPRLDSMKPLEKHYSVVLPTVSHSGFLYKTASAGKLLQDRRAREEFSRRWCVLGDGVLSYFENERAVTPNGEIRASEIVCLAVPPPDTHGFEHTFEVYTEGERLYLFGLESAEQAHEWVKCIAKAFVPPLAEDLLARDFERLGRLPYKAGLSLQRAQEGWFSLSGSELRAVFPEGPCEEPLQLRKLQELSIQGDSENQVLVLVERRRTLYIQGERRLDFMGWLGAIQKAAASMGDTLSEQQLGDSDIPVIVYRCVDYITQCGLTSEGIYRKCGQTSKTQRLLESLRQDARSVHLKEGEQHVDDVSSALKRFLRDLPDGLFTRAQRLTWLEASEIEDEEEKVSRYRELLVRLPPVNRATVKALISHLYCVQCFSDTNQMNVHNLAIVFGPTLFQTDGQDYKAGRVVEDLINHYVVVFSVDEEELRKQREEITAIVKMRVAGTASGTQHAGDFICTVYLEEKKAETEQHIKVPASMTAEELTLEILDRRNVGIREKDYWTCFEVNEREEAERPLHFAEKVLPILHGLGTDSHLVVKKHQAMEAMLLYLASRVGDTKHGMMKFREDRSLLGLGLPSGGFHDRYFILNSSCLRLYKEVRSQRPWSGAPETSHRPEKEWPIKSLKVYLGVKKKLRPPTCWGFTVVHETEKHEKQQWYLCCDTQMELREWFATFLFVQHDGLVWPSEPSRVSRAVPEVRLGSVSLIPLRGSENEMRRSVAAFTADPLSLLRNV
inactive: alvocidib -0.027 | Tubastatin A -0.135 | [1] 0.033 | defactinib 0.075 | [2] 0.017 | encorafenib 0.06 | [3] 0.078 | alisertib 0.015 | [4] 0.003 | gefitinib 0.041

AP3D1 isoform 5 (UniProt O14617)
inactive: alvocidib -0.02 | Tubastatin A -0.048 | [1] 0.018 | defactinib 0.033 | [2] 0.03 | encorafenib 0.026 | [3] -0.028 | alisertib -0.009 | [4] 0.004 | gefitinib -0.014

ABCF2 isoform 2 (UniProt Q9UG63)
inactive: alvocidib 0.004 | Tubastatin A -0.169 | [1] -0.001 | defactinib -0.039 | [2] 0.005 | encorafenib -0.005 | [3] 0.08 | alisertib 0.014 | [4] 0.025 | gefitinib -0.02

ARMC6 (UniProt Q6NXE6)
inactive: alvocidib 0 | Tubastatin A -0.171 | [1] 0 | defactinib -0.003 | [2] -0.103 | encorafenib 0.037 | alisertib 0.005 | [4] -0.014 | gefitinib 0.041
active: [3] 0.234
